# The list is not random: actives were taken first. Their share in the collection is about 21%.
# NS1 function inh – influenza NS1 inhibition | AID 2326 | Potency, µM (titrated, usually from 46.1 µM), for the others: at the highest dose activity, positive = more growth | 0.4% of 270,000 active; calls by dose curve; further: potency means the concentration at half of the fitted maximal effect; actives are rising curves; nearly all actives have a fitted effect of over 50% in size
#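 Recovery from NS1-induced slow growth read by OD600 in budding yeast switched to galactose assay medium (pH 6.0, -URA) at 1:100 dilution. Compound 23 nl per well; the matching strain lacking NS1 serves as control.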
# Pf growth 48h – inhibits P. falciparum growth in the first generation, 48 h; P. falciparum luciferase growth in erythrocytes, 48 h; Potency, µM (titrated, usually from 28.7 µM), inactives show at the top dose activity change, negative = inhibition, actives largely listed as inhibitors; 5.9% of 310,000 active; AID 504832; further: potency means the concentration at half of the fitted maximal effect; on the % scale 0 is the no-effect control and ±100 the full control effect
#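 In quantitative HTS format, infected erythrocytes bearing luciferase-reporter parasites were treated for a single generation at 37 C. Luminescence after adding detection reagent served as the growth measure.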
# Shiga toxin inh – blocks Shiga toxin action in Vero cells. Vero cells, Shiga toxin protein synthesis inhibition reporter. inhibition, % at 38.7 µM. 9.2% of 290,000 active. AID 2315; in the data active means inhibition mostly above about 28%, no sharp cut-off; inactive means mostly below about 43%; further: 0% is about no effect
# Sm TGR inh – S. mansoni TGR enzyme inhibition; Q962Y6; purified TGR, DTNB reduction, TNB absorbance 405 nm; Potency, µM (top dose mostly 114 µM), for the others: top-dose activity change, negative = inhibition, hits mostly inhibitors; 3% of 360,000 active; AID 485364; further: potency means the concentration at half of the fitted maximal effect; on the % scale 0 is the no-effect control and ±100 the full control effect; nearly all actives have a fitted effect of over 60% in size
#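 First, TGR (20 nM dispensed) and NADPH were mixed with compound. Second, a 15 min room-temperature incubation followed. Third, further NADPH and then DTNB were added to start the reaction. Finally, TNB absorbance was monitored kinetically.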
# Cycloheximide cs – counter-screen hit for Shiga toxin inhibitors, cycloheximide. cell reporter, cycloheximide protein synthesis inhibition counterscreen. max response, %. 12% of 300,000 active. AID 2314; in the data active means max response mostly above about 13%, no sharp cut-off; inactive means mostly below about 14%; further: read at 38.3 µM for the half of the compounds with a filed dose; 0% is about no effect
# Pf growth 96h – P. falciparum growth inhibition at 96 hour, primary screen for plastid delayed-death inhibitors. P. falciparum luciferase reporter growth, 96 h. Potency, µM (doses to about 28.7 µM), without a hit: at the highest dose activity change, negative = inhibition, most hits filed as inhibitors. 6.9% of 320,000 active. AID 504834; further: potency means the concentration at half of the fitted maximal effect; on the % scale 0 is the no-effect control and ±100 the full control effect
#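 P. falciparum expressing integrated firefly luciferase grown in erythrocytes (2% hematocrit, 0.05% parasitemia final) with compounds for 96 hours at 37 C, 5% CO2. Growth inhibition read as loss of luminescence after adding luciferase detection reagent.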
# * hit, by the source's call; ? = inconclusive; nt = no result given. Unless noted, the call rests on the fitted dose curve; in most records, active means well fitted curve in the direction sought with a large enough effect; inconclusive means small, poorly fitted or top-dose-only effect, or another doubt; inactive means no such curve, though single readings can be large; an effect the other way counts as inactive or inconclusive.
SMILES,NS1 function inh,Pf growth 48h,Shiga toxin inh,Sm TGR inh,Cycloheximide cs,Pf growth 96h
O=[N+]([O-])c1cccnc1NCCc1ccccc1,-2.9%,223.9%,67.3*,12.7%,36.8*,191.7%
CN(CC(O)CON=C1c2ccccc2-c2ccccc21)S(=O)(=O)c1ccc(Br)cc1 (stereo not drawn),20.1%,6.57µM*,-18.4,-6.2%,-0.7,?
Cc1ccc(C(=O)Nc2ccc(N3CCCC3)cc2)cc1,nt,287.8%,68.8*,-0.1%,26.0*,154.2%
S=C(c1ccc(N2CCCC2)c(Br)c1)N1CCCCC1,3.5%,?,16.9,-23.0%,12.3*,11.2%
COc1cc(C(F)(F)F)ccc1C(=O)NCCc1ccco1,-6.6%,48.3%,80.1*,-31.3%,68.2*,1.0%
Cc1cc(=O)[nH]c(N/N=C/c2cn(CCC#N)nc2-c2ccccc2)n1,nt,9.2%,-5.5,0.2%,-2.4,37.9%
COc1cccc(CNC(=O)C2=Cc3cccc(OC)c3OC2)c1,-6.7%,7.4%,11.2,-4.2%,10.1,-1.3%
COc1ccc2nc(Nc3nc(CSc4nc5ccccc5[nH]4)cc(=O)[nH]3)nc(C)c2c1,?,?,-9.3,-9.7%,-4.8,10.4µM*
CCc1ccccc1NC(=O)CN(c1ccccc1OC)S(=O)(=O)c1ccc(C)cc1,nt,nt,nt,1.3%,nt,nt
N#Cc1nc(-c2ccccc2Cl)oc1NCC1CCCO1 (stereo not drawn),-12.2%,nt,90.6*,78.0%,16.3,-13.4%
COc1ccc(-c2cc(C)no2)cc1S(=O)(=O)Nc1cccc(CN2CCCC2)c1,9.8%,14.7µM*,-9.8,-7.3%,8.3,-9.7%
Cc1ccnc(NC(=S)NC(=O)c2cccs2)c1,-25.3%,185.4%,159.7*,4.5%,77.7*,?
CCOc1ccc(N2CC(C)Cn3c2nc2c3c(=O)n(CC(=O)O)c(=O)n2C)cc1 (stereo not drawn),nt,nt,nt,2.0%,nt,nt
CCN(Cc1ccccc1)C(=O)COC(=O)c1c(C)nsc1NC,nt,?,nt,-22.4%,nt,?
COc1ccc(N(CC(=O)NCc2ccc(Cl)cc2)S(=O)(=O)c2ccccc2[N+](=O)[O-])c(OC)c1,?,8.28µM*,-18.3,2.5%,-2.4,38.3%
CNC(=O)c1cc(C(=O)c2ccc(C(F)(F)F)cc2)c[nH]1,5.5%,nt,60.2*,-2.0%,26.7*,34.8%
Cc1ccc2[nH]c(=O)c(CN(C(=O)c3cccc(Cl)c3)C(C)(C)C)cc2c1,nt,nt,nt,2.6%,nt,nt
O=C(Nc1nc2c(F)cc(F)cc2s1)C1CCN(C(=O)c2ccc(F)cc2)CC1,nt,91.4%,nt,-19.4%,nt,117.3%
N#CC1=C(N)Oc2n[nH]c(-c3ccccc3)c2C12C(=O)Nc1ccccc12 (stereo not drawn),1.8%,-11.7%,-11.6,-8.5%,-2.1,15.2%
C=CCNC(=S)Nc1cccc([N+](=O)[O-])c1,2.3%,-4.0%,-9.2,31.6µM*,-4.0,7.0%
COc1ccc(NC(=O)COc2ccc(/C=N/n3c(C)nnc3C)cc2OC)cc1,-16.9%,nt,25.0,-2.9%,20.3,11.7µM*
CCCc1cc2c(cc1NC(=O)c1ccccc1C)OCO2,-8.1%,?,11.5,4.4%,6.2,11.3%
COc1cc(/C=C/c2cc[n+](C)cc2)ccc1OCC(=O)Nc1ccc(Cl)c(Cl)c1,-6.3%,?,27.8,?,4.3,-19.5%
COc1ccc(OC)c(NC(=O)CSc2nnc(NC(=O)c3ccco3)s2)c1,-11.8%,-5.1%,-2.5,4.9%,3.1,-0.3%
CN(CC(=O)Nc1c(Cl)cccc1Cl)C(=O)c1ccccc1Cc1ccccc1,nt,13.1µM*,nt,1.0%,nt,?
SMILES,NS1 function inh,Pf growth 48h,Shiga toxin inh,Sm TGR inh,Cycloheximide cs,Pf growth 96h
CCOC(=O)C(=CNc1cc(Cl)c(-c2ccco2)c(Cl)c1)C(=O)OCC,4.9%,11.7µM*,-5.8,-33.4%,-2.1,-110.3%
CCOC(=O)c1ccc(NC(=S)N(CCCN2CCN(C)CC2)Cc2cccs2)cc1,-0.6%,?,-6.3,13.1%,-2.3,44.6%
CCn1c(Cl)c(C=O)s/c1=N\S(=O)(=O)c1ccccc1,-31.4%,?,-39.0,0.316µM*,-8.7,?
O=C(c1scc2c1CCCC2)N1CCCCC1,-2.5%,17.0%,24.8,-14.9%,12.4,nt
Cc1cccc(NC(=O)COC(=O)Cc2cccc(C(F)(F)F)c2)c1C,2.4%,7.3%,-14.5,-19.7%,-9.0,-29.8%
O=C(O)Cn1c(=O)cnc2ccccc21,3.8%,10.7%,15.6,-8.4%,-4.8,nt
COc1ccc(-c2cc(C(=O)N3CCN(c4ccccn4)CC3)c3ccccc3n2)cc1,-116.4%,69.9%,74.7*,7.3%,43.4*,nt
COc1ccc(NC(=O)CC2C(=O)N(C)C(=S)N2Cc2ccco2)cc1 (stereo not drawn),6.1%,-6.8%,-11.4,-4.7%,-2.0,294.2%
Cc1ccc(SC(C)C(=O)Nc2ccccc2-c2ccccc2)cc1 (stereo not drawn),-12.2%,-18.2%,-14.5,9.0%,-1.9,13.1µM*
C(=N\N1CCN(Cc2ccccc2)CC1)/c1ccc(-c2ccccc2)cc1,6.5%,-4.8%,-3.0,-10.6%,1.0,19.0%
CCN(CCn1cccn1)Cc1c(C(=O)N2CCCCCCC2)nc2ccc(Cl)cn12,-3.6%,?,-23.1,nt,4.9,?
CSc1ccc(CCNS(=O)(=O)c2csc(C(N)=O)c2)cc1,-5.2%,?,11.3,-0.4%,-1.8,8.4%
CCOC(=O)[C@H]1[C@H]2COc3cc(OC)ccc3[C@@H]2N2C(=O)CN(Cc3ccc(C)cc3)C(=O)[C@@]12C,nt,10.4µM*,nt,-21.5%,nt,2.62µM*
O=C(Nc1ccccc1)/C(=C/c1ccccc1)c1ccccc1,16.6%,14.7µM*,3.7,-0.1%,-2.2,4.15µM*
O=C(Nc1ccc2c(c1)oc1ccccc12)C1CC1,-63.0%,124.3%,95.3*,5.7%,46.3*,nt
O=C(NC1=NCCS1)C12CC3CC(C1)CC(C(=O)NC1=NCCS1)(C3)C2,-0.4%,-17.2%,-4.2,6.0%,0.6,-8.5%
CN1C(=O)N(C)C(=O)C2(Cc3ccccc3N3CCCC32)C1=O (stereo not drawn),6.4%,-0.4%,4.2,?,-0.3,0.2%

# Screening data: PubChem, National Center for Advancing Translational Sciences (NCATS)
